For test [1] the following is noted: Ebola virus entry assay, ratio channel.
For test [2] the following is noted: Ebola virus entry assay, green channel fluorescence.
The conditions of test [3]: Ebola virus entry assay, reporter ratio channel; AC50: Channel type: primary unless noted; outcome: Channel type: primary unless noted.
The conditions of test [4]: Ebola virus entry assay, blue channel fluorescence.
The conditions of test [5]: Ebola virus entry assay, blue channel (ratio component).
For test [6] the following is noted: Ebola virus entry cell assay, ratio channel.
For test [7] the following is noted: Ebola virus entry reporter assay, green channel fluorescence.

Structures are written as SMILES. For some assays here: Potency and affinity values are given separately. Activity calls are given as the source filed them.

On to `Cc1cccc(C)c1OCC(=O)N[C@@H](Cc1ccccc1)[C@@H](O)C[C@H](Cc1ccccc1)NC(=O)[C@H](C(C)C)N1CCCNC1=O`, for which the result in test [1] and in test [2] was inactive. Further, the concentration at half-maximal activity (AC50) in test [3] is 39.8 µM (active).

For `O=c1[nH]c(=O)n([C@H]2C[C@H](O)[C@@H](CO)O2)cc1F`, the outcome in test [1], in test [2], in test [4], in test [3], in test [5] and in test [6] was inactive.

For the molecule `CC(C)[C@H](N)C(=O)OCCOCn1cnc2c(=O)[nH]c(N)nc21`, the outcome in test [1], in test [2], in test [4], in test [3], in test [5] and in test [7] was inactive. The result in test [6] was inactive.

For the molecule `C[C@]12CCC(=O)C=C1CC[C@H]1[C@@H]3CC[C@](O)(C(=O)CO)[C@@]3(C)C[C@H](O)[C@@]12F`, the outcome in test [1], in test [2], in test [4], in test [3], in test [5] and in test [7] was inactive. In addition, the outcome in test [6] was inactive.

Consider `NCCCCCC(=O)O`, for which the outcome in test [1], in test [2], in test [4], in test [3] and in test [6] was inactive.

On to `COc1c(N2C[C@@H]3CCCN[C@@H]3C2)c(F)cc2c(=O)c(C(=O)O)cn(C3CC3)c12`, for which the outcome in test [1], in test [2], in test [4], in test [3], in test [5] and in test [7] was inactive. Moreover, the result in test [6] was inactive.

Turning to `CO[C@]12C[C@@H](COC(=O)c3cncc(Br)c3)CN(C)[C@@H]1Cc1cn(C)c3cccc2c13`, the AC50 in test [1] and in test [3] was 20 µM (active) each time. Further, the outcome in test [2] was inactive.

For `CCN1CC(CCN2CCOCC2)C(c2ccccc2)(c2ccccc2)C1=O` (stereo not drawn), the result in test [1], in test [2], in test [4], in test [3], in test [5] and in test [6] was inactive.

With `NC(=O)N1c2ccccc2C=Cc2ccccc21`, the outcome in test [1], in test [2], in test [4], in test [3], in test [5] and in test [7] was inactive. Further, the outcome in test [6] was inactive.

Turning to `CC(C)(C)NCC(O)COc1ccc(NC(=O)NC2CCCCC2)cc1` (stereo not drawn), the result in test [1] and in test [2] was inactive. Moreover, the AC50 in test [3] was 39.8 µM (active).

Turning to `C[C@H](CS)C(=O)N1CCC[C@H]1C(=O)O`, the result in test [1], in test [2], in test [4], in test [3], in test [5] and in test [7] was inactive. Further, in test [6], the outcome was inactive.

Regarding `O=C(O)Cc1cn(-c2ccccc2)nc1-c1ccc(Cl)cc1`, the result in test [1], in test [2], in test [3] and in test [5] was inactive.

In the case of `CS(=O)(=O)c1ccc([C@@H](O)[C@@H](CF)NC(=O)C(Cl)Cl)cc1`, the result in test [1], in test [2], in test [3] and in test [5] was inactive.

On to `CC(CN(C)C)C(C)(O)Cc1ccc(Cl)cc1` (stereo not drawn), for which the outcome in test [1] and in test [2] was inactive. Besides, in test [3], the AC50 was 28.2 µM (active).

Consider `O=C(NCC1CCCCN1)c1cc(OCC(F)(F)F)ccc1OCC(F)(F)F` (stereo not drawn), for which the concentration at half-maximal activity (AC50) in test [1] and in test [3] was 35.5 µM (active) in each case. The molecule was called inactive in test [2].

Take `CC1(C)OC(=O)NC1=O`: the result in test [1], in test [2], in test [3] and in test [5] was inactive.

Turning to `C[C@H]1C[C@@H]2[C@H]([C@@H](O)C[C@@]3(C)[C@H]2CC[C@]3(O)C(=O)CO)[C@@]2(C)C=CC(=O)C=C12`, the result in test [1], in test [2], in test [3] and in test [5] was inactive.

As for `NC(=O)n1c(O)c(C(=O)c2cccs2)c2cc(Cl)ccc21`, the result in test [1], in test [2], in test [3] and in test [5] was inactive.

Turning to `CC(C)(C)c1ccc(O)cc1`, the outcome in test [1], in test [2], in test [3] and in test [5] was inactive.

As to `O=C(O)[C@@H]1CSCN1`, the outcome in test [1], in test [2], in test [3] and in test [5] was inactive.

As to `CCN[C@@H](C)Cc1cccc(C(F)(F)F)c1`, the result in test [1], in test [2], in test [3] and in test [5] was inactive.

Turning to `COc1cc2c(cc1OC)CN(C(=O)[C@H](C)N[C@@H](CCc1ccccc1)C(=O)O)[C@H](C(=O)O)C2`, the result in test [1], in test [2], in test [3] and in test [5] was inactive.

Consider `NC(=O)N[C@@H](CCC(=O)O)C(=O)O`, for which the result in test [1], in test [2], in test [3] and in test [5] was inactive.

As to `CCOC(=O)c1cnc2c(cnn2CC)c1NN=C(C)C`, the outcome in test [1], in test [2], in test [3] and in test [5] was inactive.

Take `COCC(=O)Nc1c(I)c(C(=O)NCC(O)CO)c(I)c(C(=O)N(C)CC(O)CO)c1I` (stereo not drawn): the result in test [1], in test [2], in test [3] and in test [5] was inactive.

On to `Nc1ccc(S(=O)(=O)NC(=O)c2ccccc2)cc1`, for which the outcome in test [1], in test [2], in test [3] and in test [5] was inactive.

Turning to `Cc1nc(-c2ccc(Cl)cc2)oc1COC(C)(C)C(=O)O`, the outcome in test [1], in test [2], in test [3] and in test [5] was inactive.

In the case of `O=C1CCCc2c(O)cccc21`, the outcome in test [1], in test [2], in test [3] and in test [5] was inactive.

With `CC(C(=O)c1ccccc1)N(C)C` (stereo not drawn), the result in test [1], in test [2], in test [3] and in test [5] was inactive.

Regarding `Clc1ccc(C(c2ccc(Cl)cc2)C(Cl)(Cl)Cl)cc1`, the result in test [1], in test [2], in test [3] and in test [5] was inactive.

For the molecule `CN(C)CCOC(=O)COc1ccc(Cl)cc1`, the result in test [1], in test [2], in test [3] and in test [5] was inactive.

On to `CCCCC/C=C\C/C=C\C/C=C\C/C=C\CCCC(=O)NCC(=O)O`, for which the result in test [1], in test [2], in test [3] and in test [5] was inactive.

For `N#CCC(=O)NN`, the outcome in test [1], in test [2], in test [3] and in test [5] was inactive.

Turning to `CCOC(=O)c1ccccc1O`, the outcome in test [1], in test [2], in test [3] and in test [5] was inactive.

Regarding `COC(=O)c1ccccc1C(=O)c1ccc(OCCN2CCCCC2)cc1`, the concentration at half-maximal activity (AC50) in test [1] and in test [3] was 14.1 µM (active) throughout. Moreover, the molecule was classed as inactive in test [2].

In the case of `CC(C)Cc1ccc(CC(=O)O)cc1`, the result in test [1], in test [2], in test [3] and in test [5] was inactive.

A word on the AC50: it is the concentration giving half of the maximal activity seen.

The values are drawn from PubChem BioAssay (NCATS).
